Screens deposited in PubChem BioAssay by National Center for Advancing Translational Sciences (NCATS).
KB-V1 cytotox – kills drug-selected multidrug resistant KB-V1 cells | KB-V1 MDR cells viability, CellTiter-Glo, 72 h | Potency, µM (titrated, usually from 46.1 µM), usual class: cytotoxic | hit rate 3.4% among 400,000 | AID 1347076; also: nearly all actives have a fitted effect of over 60% in size
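KB-V1 cells (P-gp-expressing MDR subline of KB-3-1) in phenol-red-free DMEM with 10% FBS were exposed to library compounds over a concentration series for 72 h at 37 degrees C. Viability read by CellTiter-Glo luminescence; concentration-effect curves fitted after normalization.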
KB-3-1 cytotox – KB-3-1 parental cell cytotoxicity; Potency, µM (series often up to 46.1 µM), actives largely listed as cytotoxic; KB-3-1 viability, CellTiter-Glo ATP luminescence, 72 h; hit rate 1.4% among 400,000; also: nearly all actives have a fitted effect of over 60% in size
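Parental KB-3-1 viability, qHTS format: 72 h compound exposure, 37 °C; CellTiter-Glo; media-only wells and DMSO plates as controls; concentration-effect fits on corrected data.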
HT1080 IDH1KD tx – kills HT-1080 cells with IDH1 knockdown. HT-1080 IDH1 knockdown viability, ATP luminescence, 48 h. Potency, µM (series often up to 46.1 µM), without a hit: at the top dose activity, negative = toxicity, most hits filed as cytotoxic. hit rate 2% among 360,000. AID 686971;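 also: 0% = DMSO wells and -100% = cell-free medium wells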
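Assay cells: HT-1080 with IDH1 knockdown, 750 per well, RPMI/5% FBS. Exposure: 48 h at 37 °C following 2 h pre-incubation. Read: CellTiter-Glo luminescence; fitted concentration-response, curve class assigned.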
DT40 TDP1 no CPT – qHTS for Inhibitors of human tyrosyl-DNA phosphodiesterase 1 (TDP1): qHTS in cells in absence of CPT | DT40 Tdp1-/- hTDP1 cells, no CPT, ATP luminescence, 48 h | Potency, µM (doses to about 46.2 µM), inactives show top-dose activity change, negative = growth inhibition, hits mostly inhibitors | hit rate 15% among 420,000 | AID 686978, 2013; also: nearly all actives have a fitted effect of over 55% in size
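No-CPT arm: Tdp1-/-;hTDP1 DT40 cells (400/well) plus compounds, incubated ≥48 hr at 37 °C. Readout CellTiter-Glo luminescence.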
DT40 TDP1 CPT – DT40-hTDP1 cell growth loss with CPT; chicken DT40 Tdp1-/-;hTDP1 cells + 20 nM CPT, ATP luminescence, 48 h; hit rate 12% among 420,000; AID 686979; Potency, µM (top dose mostly 46.2 µM), for inactives: at the top dose activity change, negative = growth inhibition, actives largely listed as inhibitors; also: nearly all actives have a fitted effect of over 55% in size
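Cell growth measured by CellTiter-Glo luminescence after a minimum 48 h, 37 C compound exposure with 20 nM CPT in Tdp1-knockout DT40 cells stably expressing hTDP1, seeded 400/well; qHTS titration format.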
HT1080-NT tox – kills 2HG-producing HT-1080-NT fibrosarcoma cells | hit rate 1.6% among 360,000 | Potency, µM (series often up to 46.1 µM), for inactives: at the highest dose activity, negative = less viability, actives largely listed as cytotoxic | HT-1080-NT fibrosarcoma viability, CellTiter-Glo ATP luminescence, 48 h | AID 686970;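 also: NT is the 2HG producing partner of a matched IDH1 knockdown line; 0% = DMSO-treated cells and -100% = media-only wells without cells; nearly all actives have a fitted effect of over 55% in size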
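HT-1080-NT; 750 cells/well; 5% FBS RPMI; 48 h compound, 37 degrees C; CellTiter-Glo luminescence; curve fitting and curve-class assignment.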
Starred values were filed as active, the others as inactive; i = inactive; u = inconclusive; x = no result given; ! = not confirmed by another sample; [ ] = another dose, or the depositor's remark. Shown are actives, neighbours in structure and some others; about 19% of the full set was active somewhere. Calls follow the shape of the dose curve; as a rule, active = well fitted curve in the direction sought with a large enough effect; inconclusive = small, poorly fitted or top-dose-only effect, or another doubt; inactive = no such curve, though single readings can be large; an effect the other way counts as inactive or inconclusive. Unless noted, % is scaled to controls: 0 for no effect and ±100 for the full control effect; potency is read from the fitted curve at half-maximal effect.

SMILES	KB-V1 cytotox	KB-3-1 cytotox	HT1080 IDH1KD tx	DT40 TDP1 no CPT	DT40 TDP1 CPT	HT1080-NT tox
C/C=C\C(=O)Nc1cccc(C2=NOC3(C2)C[C@@H](C(N)=O)N(C(=O)c2ccccc2)C3)c1 (stereo partly specified)	i	i	-1%	-11%	-30%	2%
COc1ccccc1N(C)S(=O)(=O)c1ccc(C(=O)N(C)Cc2ccc(OC(F)F)cc2)cc1	u	i	-11%	23µM*	26µM*	-9%
COc1cccc(N=NC2C(=O)N(C(N)=S)N=C2C)c1 (stereo unspecified)	i	i	-6%	-27%	9%	26µM*
COc1ccc(NC(=O)C(Cc2cc(C)cc(C)c2)C(C)C(=O)O)cc1 (stereo unspecified)	i	i	2%	-15%	4%	-1%
O=C(COC(=O)CNC(=O)c1ccccc1)Nc1cccc(Br)c1	i	i	-2%	-13%	-25%	9%
Cc1c(CCOC(=O)CC23CC4CC(CC(C4)C2)C3)sc[n+]1CC(=O)c1ccc(Br)cc1	i	i	u	26µM*	u	u
CC(=O)N1CCN(c2ccc(NC(=O)c3ccc(Br)o3)cc2Cl)CC1	i	i	-1%	26µM*	16µM*	4%
CCNC(=O)C1(C)CCN(C(=O)c2ccc3snnc3c2)C1 (stereo unspecified)	i	i	14%	6%	-10%	u
O=C(Nc1cccc(S(=O)(=O)N2CCOCC2)c1)c1ccc2ccccc2n1	u	i	2%	u	u	0%
O=C(N/N=C/c1c[nH]c2ccccc12)c1cc(-c2ccc3ccccc3c2)n[nH]1	u	u	5.8µM*	u	3.7µM*	7.3µM*
CCc1nc2ccc(C(=O)Nc3ccc(OC)c(OC)c3)cn2c1N(C)CCC(C)C	i	i	17%	u	u	16%
CCN(CC)C(=S)SSC(=S)N(CC)CC	i	i	0.0052µM*!	0.15µM*	0.021µM*	u
CC1CCC(NC(=O)CC(C)(C)Cc2nc3ccccc3c(=O)[nH]2)CC1 (stereo unspecified)	i	i	u	23µM*	16µM*	u
Cc1cc2nc3c(nc2cc1C)C(O)=C3O	i	i	5%	u	u	0%
COCCCn1c2nc3ccccc3nc2c2c(=O)n(Cc3ccc(Cl)cc3)cnc21	i	i	-3%	18µM*	u	-7%
CC1(C(=O)Nc2ccc3c(c2)OCO3)Cc2c(-c3ccccc3)ccnc2O1 (stereo unspecified)	u	u	u	u	u	-25%
CCOC(=O)Nc1nc(-c2ccccc2)c(C(=O)c2ccc(Cl)cc2)s1	1.3µM*	1.2µM*	0.52µM*	0.92µM*	0.73µM*	u
COc1ccc(C(=O)c2cc([N+](=O)[O-])ccc2N2CCCC2)cc1	u	u	3.3µM*	5.2µM*	3.3µM*	3.3µM*
CCCn1c(SCc2ccccn2)nc2c1c(=O)n(C)c(=O)n2C	u	i	0%	-18%	u	3%
OC(COC(c1ccc(Cl)cc1)c1ccc(Cl)cc1)CN1CCN(c2ccccn2)CC1 (stereo unspecified)	u	18µM*	u	16µM*	u	u
O=C(N/N=C/c1c[nH]c2ccccc12)c1cc(-c2cccc3ccccc23)n[nH]1	i	u	8.2µM*	u	u	u
CCn1c(=O)cc(OCC(=O)N(C)c2ccccc2F)c2ccccc21	i	i	15%	-26%	-19%	12%
Cc1ccc([C@H]2C[C@@H](O)[C@H](n3cc(C4CC4)nn3)CN2CC2CCCCC2)cc1	i	i	5%	18µM*	u	0%
Oc1ccc(-c2nc(-c3ccccc3)c(-c3ccc(Br)cc3)[nH]2)cc1	i	i	x	u	u	x
Cc1ccc(/C=N/NC(=O)CSc2nc3ccccc3n2C)s1	15µM*	i	-8%	u	-15%	1%
SMILES	KB-V1 cytotox	KB-3-1 cytotox	HT1080 IDH1KD tx	DT40 TDP1 no CPT	DT40 TDP1 CPT	HT1080-NT tox
COc1ccc(CNC(=O)c2nnn(-c3cccc(C(F)(F)F)c3)c2N)cc1	u	i	2%	-10%	-20%	-1%
CCN(CC)C(=O)c1sc2c(c1C)c(=O)n(-c1ccc(C)c(C)c1)c(=O)n2CC(=O)Nc1ccc(F)cc1	u	i	x	u	-27%	x
Cc1cc(N2CCN(c3ccccc3Cl)CC2)n2cc(-c3ccccc3)nc2n1	16µM*	u	u	u	u	-28%
Cn1c(Cn2nnc3ccccc32)nnc1SCC(N)=O	i	i	11%	-11%	-16%	9%
Cc1cccc(-n2nc(C(=O)Nc3ccccc3)n3c(=O)cc(-c4ccccc4)nc23)c1	i	i	14%	16µM*	u	u
Cc1ccc(C)c(OCC(O)CN2CCC(C)CC2)c1C (stereo unspecified)	i	i	0%	21µM*	u	-1%
Cc1ccccc1/C=N/Nc1ccnc2cc(Cl)ccc12	16µM*	u	u	u	10µM*	u
Cc1ccc(S(=O)(=O)CC(=O)c2ccccc2)cc1	i	i	20%	-11%	-4%	14%
CSc1ccc(CCNC(=O)NCc2noc3ccccc23)cc1	i	i	x	u	u	x
CCOC(=O)C1C(=O)CC(C)(O)C(C(=O)OCC)C1c1ccccc1 (stereo unspecified)	i	i	17%	-3%	-18%	16%
COc1cc(C2OC(=O)c3ccccc3S2)cc(OC)c1OC (stereo unspecified)	i	i	6%	-20%	1%	16%
C=C(C)c1cccc(C(C)(C)NC(=O)Nc2nncs2)c1	i	i	-15%	-25%	-24%	-8%
COc1ccc(C(=O)Nc2ccc(N(C)Cc3ccccc3)c(C(=O)O)c2)cc1	i	i	x	-1%	-1%	x
COc1cc2nc(SCC(=O)Nc3cccc(C)c3)n3nc(CCn4c(C)nc5ccccc54)nc3c2cc1OC	i	i	x	2.6µM*	2.6µM*	x
CC(=O)Nc1cc(-c2cccc(NS(C)(=O)=O)c2)cn2c(-c3cccc(C(C)=O)c3)cnc12	i	i	u	18µM*	16µM*	u
